Screening results deposited in PubChem BioAssay by National Center for Advancing Translational Sciences (NCATS).
Shown are actives, neighbours in structure and some others; about 2.2% of the full set was active somewhere.
Giardia FBPA inh – inhibitors of Giardia lamblia fructose-1,6-bisphosphate aldolase; A8B2U2; purified Giardia FBPA; Potency, µM (titrated, usually from 59.6 µM), hits mostly inhibitors; 290,000 tested, 0.71% active; active = well fitted inhibition curve with a large enough effect; inconclusive = small, poorly fitted or top-dose-only effect, or effect the other way; note: nearly all actives have a fitted effect of over 55% in size
Target sequence (A8B2U2 whole entry, looked up): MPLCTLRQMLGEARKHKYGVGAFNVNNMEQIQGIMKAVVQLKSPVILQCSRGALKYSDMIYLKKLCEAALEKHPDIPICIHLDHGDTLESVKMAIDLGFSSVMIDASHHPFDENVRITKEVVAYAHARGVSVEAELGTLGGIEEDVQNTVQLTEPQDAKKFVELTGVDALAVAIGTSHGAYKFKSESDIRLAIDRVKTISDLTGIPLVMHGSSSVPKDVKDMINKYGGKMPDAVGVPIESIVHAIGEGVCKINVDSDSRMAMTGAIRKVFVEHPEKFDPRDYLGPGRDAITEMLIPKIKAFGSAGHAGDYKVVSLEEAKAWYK
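Giardia FBPA (40 nM reagent) was preincubated 10 min at RT with compound (up to 57.5 uM final), then substrate plus GAPDH/TPI/NAD/arsenate coupling system with diaphorase/resazurin was added; resorufin fluorescence (525/598 nm) was read after 20 min.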
VACV mCherry inh – inhibitors of vaccinia virus infection (mCherry reporter signal). 310,000 tested, 0.63% active. AID 720579. Potency, µM (series often up to 36.5 µM), actives largely listed as inhibitors. Vaccinia virus mCherry reporter infection, fluorescence; calls by dose curve; tested in A549 cells; note: nearly all actives have a fitted effect of over 35% in size
FMDV inh – blocks foot and mouth disease virus | FMDV antiviral cell-based qHTS | Potency, µM (titrated, usually from 57.9 µM), usual class: inhibitors | 410,000 tested, 1.2% active; calls by dose curve; tested in HEK293T cells; note: read-out not given here; nearly all actives have a fitted effect of over 45% in size
VACV Venus inh – inhibitors of vaccinia virus (Venus reporter); Vaccinia virus Venus reporter expression, fluorescence; 330,000 tested, 0.46% active; Potency, µM (titrated, usually from 36.5 µM), actives largely listed as inhibitors; calls by dose curve; tested in A549 cells; note: nearly all actives have a fitted effect of over 30% in size
Each line names hits and unclear results; the compound was inactive in the other large screens.

COc1cc(-c2nc3ccc(C)cn3c2NCc2ccccc2)ccc1SC1CCCCC1	FMDV inh inconclusive (no result: Giardia FBPA inh)
CO[C@H]1[C@H](NC(=O)c2ccsc2)c2ccccc2C12CCN(Cc1cnn(C)c1C)CC2	none (no result: Giardia FBPA inh)
CCc1cccc2c(C(=O)CCl)c[nH]c12	FMDV inh 28.2µM
Cc1ccc(NC(=O)c2cnn3c2NC(=C2CC2)C=C3C(F)F)cc1	none (no result: Giardia FBPA inh, FMDV inh)
CS[C@@H]1SC[C@H]2C(=O)N(C)C(C(C)C)C(=O)OC[C@@H](NC(=O)c3cnc4ccccc4n3)C(=O)N[C@@H](C)C(=O)N(C)[C@H]1C(=O)N(C)C(C(C)C)C(=O)OC[C@@H](NC(=O)c1cnc3ccccc3n1)C(=O)N[C@@H](C)C(=O)N2C (some centres not stated)	none (no result: VACV mCherry inh, FMDV inh, VACV Venus inh)
Cc1cccc2sc(N(CCN(C)C)C(=O)/C=C/c3cccs3)nc12	FMDV inh inconclusive, VACV Venus inh inconclusive
CC(=O)NC1=CC(=O)c2nonc2C1=O	VACV mCherry inh 1.58µM, VACV Venus inh 1.78µM (no result: Giardia FBPA inh, FMDV inh)
CN(C)CCCN(C(=O)/C=C/c1cccs1)c1nc2c(F)cccc2s1	VACV mCherry inh 10µM, FMDV inh inconclusive, VACV Venus inh 10µM
Cc1cc(Cl)c(S(=O)(=O)N2CCN(c3ccccn3)CC2)cc1OCC(=O)NC1CCCCC1	FMDV inh 22.4µM (no result: VACV mCherry inh, VACV Venus inh)
Cc1cc(C)n(CC(=O)N2CCC(n3c(C(C)C)nc4cccnc43)CC2)n1	none (no result: Giardia FBPA inh)
Cc1ccc(C(c2cc(Cl)c3cccnc3c2O)N2CCN(C)CC2)cc1 (configuration not stated)	VACV mCherry inh inconclusive, FMDV inh inconclusive, VACV Venus inh inconclusive
CC(=O)c1ccc(F)c(-c2cc(C)cc3c2OC(CNC(=O)Cn2nc(C)nc2C)C3)c1 (configuration not stated)	none (no result: Giardia FBPA inh)
C=C1[C@@H](O)[C@H](Cc2ccccc2)N(Cc2ccccc2Br)S1(=O)=O	VACV mCherry inh 10µM, FMDV inh 18µM, VACV Venus inh 10µM (no result: Giardia FBPA inh)
COc1ccc(CCNc2ccc(C(CC(N)=O)NC(=O)Cc3cccc4ccccc34)cc2[N+](=O)[O-])cc1 (configuration not stated)	VACV mCherry inh inconclusive, FMDV inh inconclusive, VACV Venus inh 12.6µM
COc1ccc(C(=O)/C=C/C(=O)N(Cc2ccc(F)cc2)C(C(=O)NC2CCCCC2)c2ccncc2)c(O)c1 (configuration not stated)	FMDV inh inconclusive, VACV Venus inh inconclusive
CCCCCCn1c2c(c(=N)c3c1CCC3)CCC2	FMDV inh inconclusive (no result: VACV mCherry inh, VACV Venus inh)
C[C@H]1CCC[C@]2(C)C[C@H]3OC(=O)C(CN4CCCCCC4)[C@H]3C=C12 (some centres not stated)	FMDV inh 22µM (no result: VACV mCherry inh, VACV Venus inh)
CCC(=O)N1CCN(c2nc(CC)nc3sc4c(c23)CCCC4)CC1	FMDV inh inconclusive
CCc1noc(C)c1C(=O)Nc1ccc(Cl)c(S(=O)(=O)N2CCCCC2)c1	FMDV inh 22.4µM (no result: Giardia FBPA inh)
O=c1[nH]c(CN2CCN(c3ccc([N+](=O)[O-])cc3)CC2)nc2ccsc12	FMDV inh 32µM, VACV Venus inh inconclusive (no result: VACV mCherry inh)
Cc1cccc(N2CCN(c3ncnc4c3nc3n4CCCCC3)CC2C)c1 (configuration not stated)	VACV mCherry inh inconclusive, FMDV inh 2.2µM, VACV Venus inh inconclusive (no result: Giardia FBPA inh)
Cn1c(=O)oc2cc(S(=O)(=O)N3CCCC(C(=O)N4CCN(c5cccc(Cl)c5)CC4)C3)ccc21 (configuration not stated)	VACV mCherry inh inconclusive, FMDV inh 25.1µM, VACV Venus inh inconclusive (no result: Giardia FBPA inh)
CN1C(=CC=C2C=C(I)C(=O)C(I)=C2)C(C)(C)c2ccccc21	FMDV inh 22µM
O=S(=O)(c1ccccc1Cl)N1CCN(c2nc(-c3cccs3)nc3ccccc23)CC1	none (no result: Giardia FBPA inh, FMDV inh)
COC(=O)c1ccc2nc(NC(=O)C(C)(C)C)sc2c1	FMDV inh 14µM
O=C1C(Nc2ccccc2)=CC(=O)c2ncccc21	FMDV inh inconclusive
Cc1noc(C)c1COc1ccc(C(=O)Nc2ccccc2)cc1	none
CCCCCCCn1c2c(c(=N)c3c1CCC3)CCCC2	VACV mCherry inh inconclusive, FMDV inh 3.16µM, VACV Venus inh inconclusive
CN(Cc1ccc(Cl)c(Cl)c1)C(C(=O)NCc1ccccc1)c1ccco1 (configuration not stated)	VACV mCherry inh inconclusive (no result: Giardia FBPA inh)
O=C1CC(c2ccc3c(c2)OCO3)Sc2nc3ccccc3n21 (configuration not stated)	FMDV inh 18µM
O=C(Nc1ccc(Cc2ccncc2)cc1)C1CCC(N2C(=O)C3C4C=CC(C5CC45)C3C2=O)CC1 (configuration not stated)	FMDV inh 14.1µM (no result: VACV mCherry inh, VACV Venus inh)
Cc1[nH][nH]c(=O)c1C(c1c(C)[nH][nH]c1=O)c1cn(Cc2cccc3ccccc23)c2ccccc12	Giardia FBPA inh inconclusive, FMDV inh inconclusive
COC(=O)CSc1ncnc2c1sc1nc(-c3ccco3)c3c(c12)CC(C)(C)OC3	none (no result: VACV mCherry inh, FMDV inh, VACV Venus inh)
CCc1ccccc1NC(=O)C1CCN(C(=O)N2CC(C)Oc3ccc(Cl)cc32)CC1 (configuration not stated)	none (no result: Giardia FBPA inh)
Cc1[nH]c2ccccc2c1/C=C/c1nc2ccccc2c(=O)[nH]1	VACV mCherry inh 13µM, VACV Venus inh inconclusive
COc1ccc(-n2c(O)c(/C=C3\C=Nc4ccc(Br)cc43)c(=O)[nH]c2=O)c(OC)c1	FMDV inh 25µM
COc1cc(O)c(C(=O)c2ccccc2)cc1S(=O)(=O)O	none (no result: VACV mCherry inh, FMDV inh, VACV Venus inh)
COc1ccc(Cl)cc1N1C(=O)[C@@H]2C[C@H]1CN2Cc1nc2ccccc2nc1C	none (no result: Giardia FBPA inh)
O=C(Oc1cccc(C(=S)N2CCOCC2)c1)c1ccc([N+](=O)[O-])cc1[N+](=O)[O-]	VACV mCherry inh 5.62µM, VACV Venus inh inconclusive
Cc1cc(C)n(-c2cccc(C(=O)NCC3Cc4cccc(-c5ccccn5)c4O3)c2)n1 (configuration not stated)	VACV mCherry inh inconclusive (no result: Giardia FBPA inh)
Cc1cccc(-n2ncc3c(N4CCC(C)CC4)ncnc32)c1	none
COc1ccc(CCNc2ncnc3c2cnn3-c2cc(Cl)ccc2C)cc1	FMDV inh 17.8µM (no result: Giardia FBPA inh)
O=C(NCc1ccc2c(c1)OCO2)c1nc(S(=O)(=O)Cc2ccccc2)ncc1Cl	FMDV inh 16µM (no result: Giardia FBPA inh)
CN1C/C(=C/c2ccncc2)C(=O)/C(=C/c2ccncc2)C1	none
Cn1c(SCC2CCCO2)nnc1C1CCN(Cc2ccc(-c3cccc(Cl)c3)o2)CC1 (configuration not stated)	none (no result: Giardia FBPA inh)
COc1cc(C(=O)Oc2ccccc2/C=N/NC(=O)c2ccc(Cl)cc2)cc(OC)c1OC	VACV mCherry inh inconclusive, VACV Venus inh inconclusive
Cc1ccc(-n2ncc3c(N4CCCCCC4)ncnc32)cc1C	FMDV inh 56µM (no result: Giardia FBPA inh)
Cc1nn(C)cc1-c1csc(N)n1	none
O=C1NC(=S)NC(=O)C1=Cc1ccc(Br)s1	FMDV inh inconclusive (no result: VACV mCherry inh, VACV Venus inh)
